These results are taken from PubChem BioAssay AID1030 (National Center for Advancing Translational Sciences (NCATS), 2008).

Out of some 220,000 compounds screened, about 16,000 (7.3%) were called active. Another 25% or so got no clear call; they are omitted. Shown is part of a subset that was picked to be rich in actives. Unmarked numbers belong to inactive results. Calls come from the whole dose curve; as a rule, active = well fitted inhibition curve with a large enough effect (not every such curve was filed as active); inconclusive = small, poorly fitted or top-dose-only effect, or another doubt; inactive = no such curve, though single readings can be large or run the other way.
Potency is the fitted concentration of half-maximal effect.

In the assay the target is Aldehyde dehydrogenase 1A1 (Homo sapiens) (UniProt P00352). Description: qHTS Assay for Inhibitors of Aldehyde Dehydrogenase 1 (ALDH1A1).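 For activity, negative = inhibition: plate controls were no enzyme wells and a reference inhibitor.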 As to conditions: Purified ALDH1A1, NADH fluorescence, propionaldehyde substrate; series mostly up to 75.3 µM; activity, negative = inhibition: at the top concentration. Background: Quantitative high-throughput screening tests each substance at several concentrations.
Chain of Aldehyde dehydrogenase 1A1 (Homo sapiens) (P00352 whole entry, looked up): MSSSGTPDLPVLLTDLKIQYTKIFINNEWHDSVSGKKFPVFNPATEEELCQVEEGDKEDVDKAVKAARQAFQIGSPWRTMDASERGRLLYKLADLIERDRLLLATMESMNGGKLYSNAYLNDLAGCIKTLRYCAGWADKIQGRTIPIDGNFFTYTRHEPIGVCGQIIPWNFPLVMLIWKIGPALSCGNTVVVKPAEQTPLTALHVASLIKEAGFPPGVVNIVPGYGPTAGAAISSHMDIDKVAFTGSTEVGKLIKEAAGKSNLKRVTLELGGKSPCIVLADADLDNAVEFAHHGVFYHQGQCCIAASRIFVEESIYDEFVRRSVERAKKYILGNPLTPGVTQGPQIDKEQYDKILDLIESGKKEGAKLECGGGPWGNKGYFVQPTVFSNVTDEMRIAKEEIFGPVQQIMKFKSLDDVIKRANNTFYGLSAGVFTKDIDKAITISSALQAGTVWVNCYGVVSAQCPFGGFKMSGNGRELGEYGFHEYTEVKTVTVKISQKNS
Consider `COc1ccc(CN2CCN(Cc3cn(C)nc3-c3ccccc3)CC2CCO)c(C)c1C` (stereo unspecified), for which the “activity, negative = inhibition” value is -4.23%. In the case of `O=C(/C=C/c1ccc(Cl)cc1)Nc1ccc(Br)cn1`, the “activity, negative = inhibition” value is 7.71%.

As to `Nc1ncnc(Nc2cccc(Cl)c2Cl)n1`, the “activity, negative = inhibition” value is -11.2%. On the same count and under the same terms, as for `CCCn1c(N)c(C(=O)CSc2nc3ccccc3c(=O)n2-c2ccc(OC)cc2)c(=O)[nH]c1=O`, the figure is -2.33%.

Regarding `Cc1cccc(N2CC(C)Cn3c2nc2c3c(=O)n(CC(=O)OCc3ccccc3)c(=O)n2C)c1` (stereo unspecified), the “activity, negative = inhibition” value was -4.85%. For `O=C(NCCc1ccc(F)cc1)c1n[nH]c2ccccc12`, the “activity, negative = inhibition” value was -2.4%.

With `COC(=O)C/C=C/[C@@H](C)[C@H](NC(=O)OCC(Cl)(Cl)Cl)c1ccccc1`, the “activity, negative = inhibition” value is 8.6%.

With `COc1ccc(C2C(C(=O)N3CCN(c4ccc(OC)cc4)CC3)c3ccccc3C(=O)N2C)cc1` (stereo unspecified), the “activity, negative = inhibition” value was 8.86%.

Turning to `O=C(Nc1ccccc1C(=O)N1CCOCC1)c1ccc(CSc2ccccc2)cc1`, the “activity, negative = inhibition” value is 5.23%.

Regarding `O=c1c(Cl)c(NCc2ccc(F)cc2Cl)cnn1C12CC3CC(CC(C3)C1)C2`, the Potency is 15.8 µM (active). `Cc1nnc(SCC(=O)N2CCc3ccccc32)n1-c1ccccc1`: the “activity, negative = inhibition” value is 0.566%. With `COc1ccc(F)cc1C(=O)C1CCCN(C(=O)CCc2ccccn2)C1` (stereo unspecified), the “activity, negative = inhibition” value was -4.22%. Take `CS(=O)(=O)N(CC(=O)N1CCCC1)Cc1ccccc1`: the “activity, negative = inhibition” value was 5.09%. Take `Cc1ccc(S(=O)(=O)CC(=O)Nc2c(C)n(C)n(-c3ccccc3)c2=O)cc1`: the “activity, negative = inhibition” value is -4.24%. Regarding `OC[C@H]1O[C@@H](n2cnc3c(N[C@H]4CC5CCC4C5)ncnc32)[C@H](O)[C@@H]1O` (stereo partly specified), the “activity, negative = inhibition” value was 6.91%. In the case of `CCc1cc2c(NC3CCCC3)ncnc2s1`, the “activity, negative = inhibition” value was -8.26%. Turning to `COc1ccc(N2C(=O)CC(Nc3ccc(F)cc3)C2=O)c([N+](=O)[O-])c1` (stereo unspecified), the Potency is 17.8 µM (active). Consider `COc1ccc(NC(=O)c2cc3nc(-c4ccccc4)cc(C)n3n2)cc1OC`, for which the “activity, negative = inhibition” value was -1.11%. Consider `CCOC(=O)c1sc(NC(=O)COc2ncnc3ccccc23)c(C(=O)OCC)c1C`, for which the “activity, negative = inhibition” value is -16.3%. In the case of `CCN(CC)S(=O)(=O)c1ccc(Cl)c(NC(=O)c2ccncc2)c1`, the Potency was 12.6 µM (active). For `CS(=O)(=O)N1CCN(C(=O)Cc2ccccc2)CC1`, the Potency was 8.91 µM (active). As to `CCNC(=O)COc1cc(C)c(Br)c(C)c1`, the “activity, negative = inhibition” value is 10%. Still for that read-out and setting: under `COc1ccc(OCC(=O)NNC(=O)c2cccc(C)c2)cc1` stands -4.62%. Turning to `CC(C)=CCN1CCN(Cc2ccc(Oc3ncccn3)cc2)CC1CCO` (stereo unspecified), the “activity, negative = inhibition” value is 17.4%.

Regarding `O=C1NC(c2ccc(-c3ccccc3[N+](=O)[O-])o2)C(C(=O)c2ccc(Cl)cc2)C(O)(C(F)(F)F)N1` (stereo unspecified), the Potency is 20 µM (active).

`C/C(=N\NC(=O)NC1CCCCC1)c1ccc(OC(F)F)cc1OC(F)F`: the “activity, negative = inhibition” value is -6.28%. As for `O=C(CSc1nnc(-c2ccc([N+](=O)[O-])cc2)o1)Nc1ccccn1`, the “activity, negative = inhibition” value is 7.02%. As for `COc1ccc(-c2nc3c(c4c2C[C@H](c2ccccc2)OC4)CN(S(=O)(=O)c2c(C)noc2C)CC3)c(C)c1`, the Potency is 0.447 µM (active). In the case of `Cc1nc(Nc2ccc(S(=O)(=O)N3CCCC3)cc2)c2nnn(Cc3ccccc3)c2n1`, the “activity, negative = inhibition” value is 5.63%. On to `CC(=O)N1CCN(S(=O)(=O)c2c(F)cc(F)c(Cl)c2F)CC1`, for which the “activity, negative = inhibition” value was 8.19%. Regarding `CCOC(=O)c1ccc(Nc2cc(C)nc3nc(C)nn23)cc1`, the “activity, negative = inhibition” value is -2.8%. Regarding `CCC(=O)Nc1sc(C(=O)Nc2ccccc2)c(C)c1C(=O)OC`, the “activity, negative = inhibition” value is 1.12%.

On to `O=C(N/N=C/c1ccco1)c1ccc(C(=O)N/N=C/c2ccco2)o1`, for which the “activity, negative = inhibition” value was -3.13%.

As for `CCOC(=O)c1sc(/N=C/C2=C(O)CC(C)(C)CC2=O)c(C(=O)OCC)c1C`, the Potency is 11.2 µM (active). As for `O=C(NCCc1c[nH]c2ccccc12)c1cc2ccccc2oc1=O`, the “activity, negative = inhibition” value is -9.8%. On to `COc1ccc(Br)cc1C(=O)NC(=S)Nc1cc(-c2nc3ccccc3[nH]2)ccc1C`, for which the Potency was 12.6 µM (active). `Cc1cccc(C)c1Nc1nnc(SCC(=O)Nc2sccc2C#N)s1`: the “activity, negative = inhibition” value is -18.8%. Take `NCCC(=O)c1ccccc1N`: the “activity, negative = inhibition” value is -18%. As to `COc1ccc(/C=C(/CC(=O)Nc2ccc(C)cc2)c2nc3ccccc3s2)cc1`, the “activity, negative = inhibition” value is -4.33%. For the compound `COC(=O)c1ccc(NC(=O)CSc2nnc(Cc3cccn3C)n2-c2ccc(F)cc2)cc1`, the Potency was 22.4 µM (active). Consider `O=C1CN(C(=O)COC(=O)c2cnc(Cl)c(Cl)c2)c2ccccc2N1`, for which the Potency was 1.26 µM (active). `COc1cc(/C=N\NC(=O)C2C(=O)NCC2c2ccccc2)cc(OC)c1O` (stereo unspecified): the “activity, negative = inhibition” value is -7.71%. Regarding `CCOC(=O)c1c(N=CN(C)C)c(C#N)c2n1CCCC2`, the “activity, negative = inhibition” value was -3%. For the compound `N#Cc1ccc(C(c2nnnn2CCc2ccccc2)N2CCCCCC2)cc1` (stereo unspecified), the “activity, negative = inhibition” value is -7.57%. Take `CCOC(=O)N1CCN(C(=O)CSc2nc(C)nc3c2c(=O)n(C)c(=O)n3C)CC1`: the “activity, negative = inhibition” value was 1.21%. Regarding `O=C(CC(=O)N/N=C\c1ccc(F)cc1)NCCc1ccccc1`, the “activity, negative = inhibition” value was 3.28%. Same read-out and setting: as for `O=C1CCN(C(=S)NCCc2ccccc2)CC1`, the figure is 0.459%; as for `CC1(C)CC(=O)C(C2=NC(C)(C)Cc3ccccc32)=C(O)C1`, 8.55%. Take `Cc1cc(C)cc(NC(=O)CSc2ccccc2)c1`: the “activity, negative = inhibition” value was -1.77%.

For the compound `O=C(NN1C(=O)C2C3C=CC(O3)C2C1=O)c1ccncc1` (stereo unspecified), the Potency is 17.8 µM (active). For `FC(F)(F)c1ccnc(Oc2ccc(C3=NCCS3)cc2)c1`, the “activity, negative = inhibition” value was -6.21%. `COCCNC(=O)/C(C#N)=C/c1cccc(OCc2ccccc2)c1`: the “activity, negative = inhibition” value is -8.15%.

As to `O=C(CN1CCOCC1)Nc1c(Cl)cc(Cl)cc1Cl`, the “activity, negative = inhibition” value is 9.81%. Still for that read-out and setting: under `Cc1c(C(=O)Nc2cccc(Cl)c2)cn2c(nc3ccccc32)c1C#N` stands -8.77%. As to `CCC(C)NC(=O)Cn1nc(C(F)(F)F)c2c1CCC2` (stereo unspecified), the “activity, negative = inhibition” value was 9.42%.

As for `CCOC(=O)c1c(C)nn(-c2ncccc2NC(=O)CCC(=O)O)c1C`, the “activity, negative = inhibition” value was 5.83%. On to `COCCOC(=O)c1sc(=S)n(CCOC)c1N`, for which the Potency is 10 µM (active). In the case of `O=C(Cc1ccc(-c2ccccc2)cc1)NC(c1ccccc1)c1ccccc1`, the Potency is 10 µM (active). For `Cc1ccc(C(=O)NNC(=O)c2cccs2)cc1`, the “activity, negative = inhibition” value was 15.8%. Turning to `CCS(=O)(=O)c1ccc(C(=O)NC)c(Cl)c1Cl`, the “activity, negative = inhibition” value was -5.81%. `COc1cc(C(=O)NC(=S)NCc2ccco2)cc(OC)c1OC`: the Potency was 5.01 µM (active).

Consider `CCc1nnc(NC(=O)Cc2cccs2)s1`, for which the “activity, negative = inhibition” value was 7.04%. As for `Cc1ccc(C(=O)Cn2cccn2)cc1`, the “activity, negative = inhibition” value was -4.42%. As for `O=C(N/N=C/c1cc2c(cc1Br)OCO2)C1COc2ccccc2O1` (stereo unspecified), the Potency is 25.1 µM (active).

As for `O=C(CSc1nc2cc3c(cc2c(=O)n1CCC1=CCCCC1)OCO3)NCc1ccco1`, the “activity, negative = inhibition” value was 3.46%. The same measure, in the same setting: as for `CC(C)C(=O)Nc1oc(-c2ccccc2)cc1C#N`, the figure is 0.0535%.
